The text below walks through data of PubChem BioAssay (NCI).

About 83,000 compounds went through this panel and 20% of them were active in at least one assay; those are over-represented in the sample as a whole.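 96-well plates, one dose, 48 hours. Percent growth reported; active if below 10.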 Unmarked numbers belong to inactive results. Calls of active or inactive are those of the source.

Holding throughout (assay): NCI-60 one-dose screen, 48 h (100 = growth as untreated, 0 = no growth, -100 = all killed)
The subject of one experiment is SR leukemia. Conditions: 10 µM unless noted.
In the next experiment the test system is RPMI-8226 leukemia. The conditions noted are these: 10 µM unless noted.
Another experiment deals with OVCAR-8 ovarian. The conditions noted are these: 10 µM unless noted.
The subject of another experiment is OVCAR-5 ovarian. The conditions noted are these: 10 µM unless noted.
Another experiment has as its system OVCAR-4 ovarian. Conditions: 10 µM unless noted.
In another experiment the test system is SK-OV-3 ovarian. Conditions: 10 µM unless noted.
For another experiment, the system named is IGROV1 ovarian. The conditions noted are these: 10 µM unless noted.
The subject of the next experiment is OVCAR-3 ovarian. Conditions: 10 µM unless noted.
Another experiment deals with HS 578T breast. The conditions noted are these: 10 µM.
The next experiment has as its system NCI/ADR-RES ovarian. The conditions noted are these: 10 µM unless noted.
A further experiment concerns T-47D breast. Conditions: 10 µM unless noted.
The next experiment relates to BT-549 breast. The conditions noted are these: 10 µM unless noted.
For a further experiment, the system named is MDA-MB-435 melanoma. The conditions noted are these: 10 µM unless noted.
In the next experiment the test system is SW-620 colon. The conditions noted are these: 10 µM unless noted.
Another experiment relates to MCF7 breast. The conditions noted are these: 10 µM unless noted.
The subject of the next experiment is HCT-116 colon. Conditions: 10 µM unless noted.
For another experiment, the system named is HCC-2998 colon. The conditions noted are these: 10 µM unless noted.
The subject of another experiment is KM12 colon. Conditions: 10 µM unless noted.

Turning to `CCCc1n(Cc2ccc3ccccc3n2)cc[n+]1Cc1ccc2ccccc2n1`, the growth in the experiment on SR leukemia is 13%; with RPMI-8226 leukemia, -10.8% (active); in the experiment with OVCAR-8 ovarian, 35.6%; in the experiment on OVCAR-5 ovarian, 47.7%; in the experiment on OVCAR-4 ovarian, 8.56% (active); with SK-OV-3 ovarian, 61.6%. For the same compound, the growth was 30.6% with IGROV1 ovarian; 9.64% (active) in the experiment with OVCAR-3 ovarian; 58.8% in the experiment with HS 578T breast; 98.4% in the experiment with NCI/ADR-RES ovarian; 7.17% (active) in the experiment on T-47D breast; 13.9% in the experiment with BT-549 breast. Further, the growth is 7.6% (active) in the experiment with MDA-MB-435 melanoma; 36.7% in the experiment on SW-620 colon; 15.3% in the experiment with MCF7 breast; 22.9% with HCT-116 colon; 26.2% with HCC-2998 colon; 15.7% with KM12 colon.

As for `CCCCc1n(Cc2ccc3ccccc3n2)cc[n+]1Cc1ccc2ccccc2n1`, the growth in the experiment on SR leukemia is 6.57% (active); in the experiment with RPMI-8226 leukemia it was -20.3% (active); in the experiment on OVCAR-8 ovarian it was 15%; in the experiment on OVCAR-5 ovarian it was 25.2%; in the experiment on OVCAR-4 ovarian it was 14%; with SK-OV-3 ovarian, 24.4%. Also, the growth was 17.8% with IGROV1 ovarian; 9.83% (active) in the experiment with OVCAR-3 ovarian; 41.5% in the experiment on HS 578T breast; 97.9% with NCI/ADR-RES ovarian; 6.69% (active) in the experiment on T-47D breast; 2.91% (active) in the experiment with BT-549 breast. In addition, the growth in the experiment with MDA-MB-435 melanoma was 7.37% (active); in the experiment with SW-620 colon, 22.1%; with MCF7 breast, 7.29% (active); in the experiment on HCT-116 colon, 9.88% (active); in the experiment with HCC-2998 colon it was 18.5%; in the experiment on KM12 colon, 5.78% (active).

As to `COc1ccc2[nH]c(C(=O)OCc3ccc4c(Br)cc(Br)c(O)c4n3)cc2c1`, the growth was 2.81% (active) in the experiment on SR leukemia; -24.2% (active) with RPMI-8226 leukemia; -27.7% (active) in the experiment on OVCAR-8 ovarian; -48.4% (active) with OVCAR-5 ovarian; -44.2% (active) in the experiment with OVCAR-4 ovarian; 62.6% in the experiment with SK-OV-3 ovarian. In addition, the growth in the experiment with IGROV1 ovarian is -90.9% (active); with OVCAR-3 ovarian, -91.3% (active); in the experiment on HS 578T breast, -15.4% (active); with NCI/ADR-RES ovarian, -30.6% (active); in the experiment with T-47D breast, -51.9% (active); in the experiment on BT-549 breast, -88.2% (active). The growth in the experiment with MDA-MB-435 melanoma is -72.4% (active); in the experiment with SW-620 colon, -72.8% (active); in the experiment with MCF7 breast it was -36.8% (active); in the experiment on HCT-116 colon, -74.8% (active); in the experiment on HCC-2998 colon it was -77.7% (active); in the experiment on KM12 colon, -48.6% (active).

Turning to `O=C(OCc1ccc2c(Cl)cc(Cl)c(O)c2n1)c1cc2ccccc2[nH]1`, the growth in the experiment with SR leukemia was 0.939% (active); with RPMI-8226 leukemia it was -37.4% (active); with OVCAR-8 ovarian it was -24.9% (active); in the experiment on OVCAR-5 ovarian, -55.2% (active); in the experiment on OVCAR-4 ovarian it was -70.4% (active); with SK-OV-3 ovarian, 67.5%. Further, the growth in the experiment on IGROV1 ovarian is -89.5% (active); with OVCAR-3 ovarian, -92.1% (active); in the experiment with HS 578T breast, -14.4% (active); with NCI/ADR-RES ovarian, -35.3% (active); in the experiment with T-47D breast it was -57.2% (active); in the experiment with BT-549 breast, -76.3% (active). The growth is -89.4% (active) in the experiment on MDA-MB-435 melanoma; -66.2% (active) with SW-620 colon; -35.7% (active) with MCF7 breast; -73.3% (active) in the experiment on HCT-116 colon; -73.1% (active) in the experiment on HCC-2998 colon; -63.9% (active) with KM12 colon.

As to `Cc1ccc(N=CNN=C(N)N)cc1`, the growth with SR leukemia was 76.9%; with RPMI-8226 leukemia, 99.4%; in the experiment on OVCAR-8 ovarian it was 91%; with OVCAR-5 ovarian, 99.5%; in the experiment on OVCAR-4 ovarian it was 94.5%; in the experiment with SK-OV-3 ovarian, 104%. Moreover, the growth in the experiment with IGROV1 ovarian was 103%; in the experiment on OVCAR-3 ovarian, 112%; in the experiment on HS 578T breast, 140%; with NCI/ADR-RES ovarian, 108%; in the experiment with T-47D breast, 98.8%; in the experiment with BT-549 breast it was 108%. The growth with MDA-MB-435 melanoma was 112%; in the experiment with SW-620 colon, 108%; in the experiment with MCF7 breast, 99%; with HCT-116 colon, 103%; in the experiment with HCC-2998 colon it was 108%; in the experiment with KM12 colon, 107%.

With `Cc1ccc(C2CC(c3cccs3)=NN2c2ccc(S(N)(=O)=O)cc2)s1` (centres undefined), the growth in the experiment on SR leukemia is 82.2%; with RPMI-8226 leukemia, 65.3%; in the experiment on OVCAR-8 ovarian, 83.2%; in the experiment with OVCAR-5 ovarian, 101%; with OVCAR-4 ovarian, 110%; in the experiment on SK-OV-3 ovarian, 101%. Further, the growth is 98.8% in the experiment on IGROV1 ovarian; 94% in the experiment with OVCAR-3 ovarian; 97.2% in the experiment with HS 578T breast; 84.6% with NCI/ADR-RES ovarian; 71.5% with T-47D breast; 102% in the experiment on BT-549 breast. The growth in the experiment on MDA-MB-435 melanoma is 80.8%; in the experiment on SW-620 colon, 97.8%; in the experiment with MCF7 breast, 77.3%; in the experiment on HCT-116 colon, 79.2%; with HCC-2998 colon, 103%; with KM12 colon, 93.2%.

For the compound `CN1CCN(Cc2ccc(NC(=O)c3ccc(C#N)c(C#Cc4cnc(N)c5ncccc45)c3)cc2C(F)(F)F)CC1`, the growth in the experiment with SR leukemia is 9.25% (active); in the experiment with RPMI-8226 leukemia, 69.7%; in the experiment on OVCAR-8 ovarian it was 12.6%; in the experiment with OVCAR-5 ovarian it was 18%; in the experiment on OVCAR-4 ovarian, 75.2%; in the experiment with SK-OV-3 ovarian it was 97.6%. In addition, the growth is 55.3% in the experiment with IGROV1 ovarian; 102% in the experiment with OVCAR-3 ovarian; 68.2% in the experiment on HS 578T breast; 94% with NCI/ADR-RES ovarian; 112% with T-47D breast; 103% in the experiment on BT-549 breast. The growth is 56% in the experiment on MDA-MB-435 melanoma; 23.4% with SW-620 colon; 16.3% in the experiment with MCF7 breast; -10.5% (active) in the experiment with HCT-116 colon; 112% in the experiment on HCC-2998 colon; 13.5% in the experiment with KM12 colon.

`NC(=O)c1noc(C(=O)c2ccccc2)c1N`: the growth in the experiment on SR leukemia was 90.8%; in the experiment with RPMI-8226 leukemia, 99.4%; in the experiment on OVCAR-8 ovarian, 97.3%; in the experiment on OVCAR-5 ovarian, 100%; with OVCAR-4 ovarian, 89.4%; in the experiment with SK-OV-3 ovarian, 107%. Also, the growth is 90.4% in the experiment on IGROV1 ovarian; 96.9% with OVCAR-3 ovarian; 112% with HS 578T breast; 112% in the experiment with NCI/ADR-RES ovarian; 100% with T-47D breast; 98.2% with BT-549 breast. The growth was 95.6% with MDA-MB-435 melanoma; 101% with SW-620 colon; 97.3% with MCF7 breast; 85.4% in the experiment with HCT-116 colon; 119% with HCC-2998 colon; 98.7% in the experiment with KM12 colon.
